Test results taken from the supplement of paper PMC10600219.
Counter-ions that a name gives are not always drawn. Whole data set: some 2,800 compounds, median “cell viability relative to vehicle” near 0.98, cut for the lowest 2% near 0.45. Only a selection was taken, and the lowest values are over-represented in it overall.

system: NCI-H2228 alectinib-DTP; test: cell viability relative to vehicle (fraction of vehicle); NCI-H2228 is an ALK-positive lung cancer line and DTP means drug-tolerant persister; higher = less growth inhibition; conditions: 100 nM; treatment time 6 days
How it was run: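 Parental NCI-H2228 cells and drug-tolerant persister cells (made with 1000 nM of a targeted drug for 13 days) were seeded in 384-well plates. The next day, the 3114-agent TargetMol anti-cancer compound library was added at 100 nM, with DMSO as vehicle. After 6 days, ATP was read with the CellTiter-Glo 3D Cell Viability Assay. Each value is cell viability relative to vehicle-treated cells.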

| SMILES | cell viability |
| --- | --- |
| O=C(O)c1ccc2c(c1)C(=O)c1ccccc1C2=O | 1.08 |
| O=c1cc(-c2ccc(O[C@@H]3O[C@H](CO)[C@@H](O)[C@H](O)[C@H]3O)cc2)oc2cc(O)c([C@@H]3O[C@H](CO)[C@@H](O)[C@H](O)[C@H]3O[C@@H]3OC[C@H](O)[C@H](O)[C@H]3O)c(O)c12 [Vaccarin] | 0.919 |
| C[C@H]1COC2(CCN(c3nc(=O)c4cc(C(F)(F)F)cc([N+](=O)[O-])c4s3)CC2)O1 | 1.05 |
| CC(NC(=O)C(Cc1ccccc1)NC(=O)OCc1ccccc1)C(=O)CF (stereo unspecified) | 0.979 |
| CC(=O)NC(Cc1ccccc1)C(=O)O (stereo unspecified) [Afalanine] | 0.984 |
| COC[C@H](NC(=O)c1cnc(C)s1)C(=O)N[C@@H](COC)C(=O)N[C@@H](Cc1ccccc1)C(=O)[C@@]1(C)CO1 [Oprozomib] | 0.371 |
| Cc1cc(F)c(C(=O)Nc2cccc(-c3nncn3C(C)C)n2)cc1-n1cnc(C2CC2)c1 [Selonsertib] | 0.918 |
| O=c1[nH]c(=O)n([C@@H]2O[C@H](CO)[C@@H](O)[C@H]2O)cc1F [5-Fluorouridine] | 0.837 |
| Cn1nccc1Nc1nccc(-c2cc3c(s2)C(C)(C)N(CCN2CCOCC2)C3=O)n1 | 1.06 |
| CC(C)n1ncnc1-c1cn2c(n1)-c1ccc(O[C@@H](C)C(N)=O)cc1OCC2 | 0.717 |
| Cc1nc(-c2cn3c(n2)-c2ccc(-c4cnn(C(C)(C)C(N)=O)c4)cc2OCC3)n(C(C)C)n1 [Taselisib] | 0.425 |
| O[C@H]1[C@H]2c3cc4c(cc3CN3CCC(=C[C@@H]1O)[C@H]23)OCO4 [Lycorine chloride] | 0.966 |
| CC(=O)N[C@H]1CSSC[C@@H](C(N)=O)NC(=O)[C@H](C(C)C)NC(=O)[C@H](C)NC(=O)[C@H](Cc2c[nH]cn2)NC1=O [Exherin trifluoroacetate] | 1.11 |
| COc1cc2c(NC3CCN(C(C)C)CC3)nc(C3CCCCC3)nc2cc1OCCCN1CCCC1 | 1.15 |
| N[C@@H](CCCCNC(=O)C(F)(F)F)C(=O)O [N-6-Trifluoroacetyl-L-lysine] | 0.966 |
| Cc1ncc(NC(=O)c2ccc(CN3CCN(C)CC3)c(C(F)(F)F)c2)cc1Nc1nccc(-c2cccnc2)n1 [Flumatinib] | 1.15 |
| Cc1ccc(C(=O)Nc2ccc(CN3CCN(C)CC3)c(C(F)(F)F)c2)cc1C#Cc1cnc2[nH]ncc2c1 [GZD824 Dimesylate] | 0.33 |
| CCN1CCN(Cc2ccc(NC(=O)c3ccc(C)c(NC(=O)c4cncc(-c5cccs5)c4)c3)cc2C(F)(F)F)CC1 | 0.789 |
| Cc1ccc(C(=O)Nc2ccc(CN3CCN(C)CC3)c(C(F)(F)F)c2)cc1C#Cc1cnc2[nH]ncc2c1 | 0.423 |
| Cc1ccc(C(=O)Nc2ccc(CN3CCN(C)CC3)c(C(F)(F)F)c2)cc1C#Cc1cnc2cccnn12 [Ponatinib] | 0.834 |
| CS(=O)(=O)Nc1ccc([N+](=O)[O-])cc1OC1CCCCC1 | 1.12 |
| S=C(N/N=C1/CCCc2cccnc21)N1CCN(c2ccccn2)CC1 | 1.09 |
| Cc1ccc(/C(=C\CN2CCCC2)c2ccccn2)cc1 [Triprolidine hydrochloride] | 1.18 |
| C/C(=N\NC(=S)N1CCC1)c1ccccn1 | 0.362 |

| SMILES | cell viability |
| --- | --- |
| Cn1c(O)c(C2=c3ccccc3=NC2=O)c2ccccc21 [Methylisoindigotin] | 0.85 |
| CC(C)=CCc1cc2c(cc1O)oc(=O)c1c3ccc(O)cc3oc21 [Psoralidin] | 1.15 |
| COc1ccc(C[C@H](NC(=O)[C@H](C)NC(=O)CN2CCOCC2)C(=O)N[C@@H](Cc2ccccc2)C(=O)C2(C)CO2)cc1 (stereo in doubt) | 1.03 |
| CC(C)c1nc(CN(C)C(=O)N[C@@H](CCN2CCOCC2)C(=O)N[C@H](CC[C@H](Cc2ccccc2)NC(=O)OCc2cncs2)Cc2ccccc2)cs1 [Cobicistat] | 1.02 |
| CC(C)C[C@H](NC(=O)[C@H](CCc1ccccc1)NC(=O)CN1CCOCC1)C(=O)N[C@@H](Cc1ccccc1)C(=O)N[C@@H](CC(C)C)C(=O)[C@@]1(C)CO1 [Carfilzomib] | 0.116 |
| N[C@@H](CSCCB(O)O)C(=O)O | 0.835 |
| O=C(O)Cn1c2c(c3cc(F)ccc31)CN(C(=O)c1cccc3ccccc13)CC2 [Setipiprant] | 1.18 |
| CC(C)(C)c1ccc(C(=O)NC(=S)Nc2ccc(N)cc2)cc1 [Tenovin3] | 0.734 |
| CCCCCCCCCCCCCC(=S)NCCCC[C@H](NC(=O)OCc1ccccc1)C(=O)Nc1ccccc1 [Thiomyristoyl] | 1.11 |
| C/C=C1\NC(=O)[C@H]2CSSCC/C=C/[C@H](CC(=O)N[C@H](C(C)C)C(=O)N2)OC(=O)[C@H](C(C)C)NC1=O [Romidepsin] | 0.116 |
| O=c1nc(N2CCN(CC3CCCCC3)CC2)sc2c([N+](=O)[O-])cc(C(F)(F)F)cc12 | 0.985 |
| CCC(Sc1nnc2c(n1)[nH]c1ccccc12)C(=O)N1c2ccccc2Sc2ccccc21 (stereo unspecified) [Inauhzin] | 1.06 |
| CCc1c2c(nc3ccc(OC(=O)N4CCC(N5CCCCC5)CC4)cc13)-c1cc3c(c(=O)n1C2)COC(=O)[C@]3(O)CC [Irinotecan] | 1.07 |
| CC[C@@]1(O)C(=O)OCc2c1cc1n(c2=O)Cc2cc3cc(O)ccc3nc2-1 [Hydroxy Camptothecine] | 0.255 |
| CCc1c2c(nc3ccc(OC(=O)N4CCC(N5CCCCC5)CC4)cc13)-c1cc3c(c(=O)n1C2)COC(=O)[C@]3(O)CC [Irinotecan hydrochloride trihydrate] | 1.05 |
| CC[C@@]1(O)C(=O)OCc2c1cc1n(c2=O)Cc2cc3c(CN(C)C)c(O)ccc3nc2-1 [Topotecan hydrochloride] | 0.245 |
| CC[C@@]1(O)C(=O)OCc2c1cc1n(c2=O)Cc2cc3cc(O)ccc3nc2-1 [10-Hydroxycamptothecin] | 0.304 |
| CCc1c2c(nc3ccc(O)cc13)-c1cc3c(c(=O)n1C2)COC(=O)[C@]3(O)CC | 0.263 |
| COc1ccc(S(=O)(=O)NCc2ccc(C(=O)NCCc3ccc(Cl)cn3)cc2)cc1 | 1.14 |
| CN1CCN(c2ccc(C(=O)Nc3cc(-c4cccc(NS(=O)(=O)c5ccccc5)c4)[nH]n3)cc2)CC1 | 0.98 |
| CC(C)Cc1ccc(-c2nc(-c3ccc(CN4CC(C(=O)O)C4)c(F)c3)no2)cc1 [S1p-receptor-agonist-1] | 1.03 |
| OC(CCN1CCCCC1)(c1ccccc1)C1CCCCC1 (racemic) [DL-trihexyphenidyl hydrochloride] | 0.964 |
| CCCC[S+]([O-])c1sc2nc(-c3cccs3)cc(-c3ccccc3)c2c1N (stereo unspecified) | 1 |
| Nc1c(S(=O)(=O)c2ccccc2)c2nc3ccccc3nc2n1-c1ccc(F)cc1 | 1.11 |

| SMILES | cell viability |
| --- | --- |
| Cc1cccc(C)c1N(CC(=O)Nc1ccc(-c2ncon2)cc1)C(=O)C1CCS(=O)(=O)CC1 [Amenamevir] | 0.926 |
| CC(C)=CC(=O)CCC(=O)N1CCN(Cc2cc3nc(-c4cccc5[nH]ncc45)nc(N4CCOCC4)c3s2)CC1 | 0.892 |
| O=C1Nc2ccccc2/C1=C/c1ccc(F)cc1 | 1.04 |
| N#Cc1c(-c2ccccc2)cc(-c2cc(Br)ccc2O)[nH]c1=O | 0.907 |
| CC/C(=C(/c1ccc(/C=C/C(=O)O)cc1)c1ccc2[nH]ncc2c1)c1ccc(F)cc1Cl | 1.07 |
| CCOC(=O)c1c(C)[nH]c(C=C2C(=O)Nc3ccccc32)c1C [VEGFR2 Kinase Inhibitor I] | 1.19 |
| COc1c(O[C@@H]2O[C@H](CO)[C@@H](O)[C@H](O)[C@H]2O)cc2occ(-c3ccc(O)cc3)c(=O)c2c1O [Tectoridin] | 1.03 |
| Cc1[nH]c2ccccc2c1CCNC(=O)c1cccs1 | 0.919 |
| Cc1[nH]c2ccccc2c1CCNCc1ccc(/C=C/C(=O)NO)cc1 [Panobinostat] | 0.22 |
| CN(C)Cc1ccc(S(=O)(=O)n2ccc(/C=C/C(=O)NO)c2)cc1 [Resminostat hydrochloride] | 1.15 |
| Cc1ccc(S(=O)(=O)Nc2cc(C(F)(F)F)ccc2C(=O)Nc2nc(-c3ccccc3)cs2)cc1 | 0.852 |
| CCC(=O)O[C@]1(C(=O)CO)CC[C@H]2[C@@H]3CCC4=CC(=O)CC[C@]4(C)[C@H]3CC[C@@]21C [17 alpha-propionate] | 0.936 |
| NC[C@H]1OB(O)c2c(OCCCO)cccc21 [Epetraborole hydrochloride] | 1.11 |
| Cc1cc(O)c(-c2ccc(C(C)CN)cc2)c2c1[nH]c(=O)c1sccc12 (stereo unspecified) | 0.15 |
| O=C1C[C@@H](c2ccccc2)Oc2cc(O)cc(O)c21 [Pinocembrin] | 0.964 |
| C[C@H](CCOc1cccc(CC(=O)O)c1)N(Cc1cccc(C(F)(F)F)c1Cl)CC(c1ccccc1)c1ccccc1 | 0.781 |
| C=C1CC[C@H]2C(=C)CC[C@H]3C(=C)C(=O)O[C@@H]3[C@@H]12 [Dehydrocostus Lactone] | 0.984 |
| CC(C)=CCC[C@](C)(O)[C@H]1CC[C@]2(C)[C@@H]1[C@H](O)C[C@@H]1[C@@]3(C)CC[C@H](O)C(C)(C)[C@@H]3CC[C@]12C [(20S)-Protopanaxadiol] | 0.908 |
| Cc1c(-c2ccc(N3CCc4cccc(C(=O)Nc5nc6ccccc6s5)c4C3)nc2C(=O)O)cnn1CC12CC3CC(CC(C3)C1)C2 | 0.806 |
| CCn1cc(C(=O)O)c(=O)c2c(N)c(F)c(NC3CCCCC3)cc21 | 1.1 |
| O=C(NCc1ccc(S(=O)(=O)c2cc(F)cc(F)c2)cc1)c1ccc2nccn2c1 | 0.34 |
| Cc1ccc(S(=O)(=O)Cc2nc(-c3ccc(C(=O)NCc4cccnc4)cc3)oc2C)cc1 | 0.955 |
| CC1(C)CC[C@]2(C(=O)O)CCC3=C([C@@H](CCl)C[C@@H]4[C@@]5(C)C[C@H](O)[C@H](O)[C@@](C)(C(=O)O)[C@@H]5CC[C@@]34C)[C@@H]2C1 [Senegenin] | 0.889 |
